Laboratory results: PubChem BioAssay AID1063 (University of Pittsburgh Molecular Library Screening Center, 2008)
About 18,000 (9%) of roughly 200,000 compounds were called active. Rule as the data show it: active = inhibition above about 50%; inactive = the rest. The list comes from a sample in which actives are over-represented; it also holds similar structures and randomly drawn compounds.

Test: Leishmania major promastigote growth inhibition, primary screen (AID 1063);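 also: promastigotes grown with compound for 44 hours at 28 °C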
Conditions: Leishmania major promastigotes, resazurin fluorescence viability; at 10 µM; hits give high values

Row | SMILES | inhibition
1 | COc1cc(CC(=O)NCc2cccs2)cc(OC)c1OC | -3.33% (inactive)
2 | CC(C)N1CCC(NC(=O)Nc2ccccc2)CC1 | -2.35% (inactive)
3 | CC(=O)Nc1ccc(S(=O)(=O)Oc2ccc(/C=N/N=C3/NC(=O)C(CC(=O)O)S3)cc2)cc1 (stereo not drawn) | -13.1% (inactive)
4 | COc1ccc([N+](=O)[O-])cc1N(CC(O)Cn1nnc2ccccc21)S(=O)(=O)c1ccc(C)cc1 (stereo not drawn) | 99% (active)
5 | CCOC(=O)c1sc(/N=C/C2=C(O)CC(C)(C)CC2=O)c(C(=O)OCC)c1C | -3.8% (inactive)
6 | COC(=O)COc1ccc(C2NC(=O)NC(C)=C2C(=O)NCc2ccccc2)cc1OC (stereo not drawn) | -7.17% (inactive)
7 | CC(C)Cn1c(N)c(C(=O)NCc2cccs2)c2nc3ccccc3nc21 | 40.8% (inactive)
8 | Cn1cccc1-c1nc2ccccc2n1C | 6.87% (inactive)
9 | CCOC(=O)C1CCN(C(=O)c2ccccc2N(C)S(=O)(=O)c2ccccc2)CC1 | 53.4% (active)
10 | COC(=O)c1ccc(NCC(=O)N2CCCCCC2)cc1 | -4.15% (inactive)
11 | CCOC(=O)c1sc(=S)n2c1[nH]c(=O)c1ccc(C(=O)OC)cc12 | -7.11% (inactive)
12 | COc1ccc(C(=O)NC2CCN(C(=S)Nc3ccccc3)CC2)cc1 | -5.57% (inactive)
13 | Cc1cc(=O)oc2c1c(C)nn2-c1ccc(Cl)cc1 | -5.67% (inactive)
14 | CCOc1cc(NS(=O)(=O)c2ccc(OC)cc2)c(OCC)cc1NC(C)=O | -2.08% (inactive)
15 | CCOC(=O)N1CCN(C(=O)c2nn(-c3ccc(C)cc3)c(=O)c3c2c2ccccc2n3C)CC1 | -5.83% (inactive)
16 | O=C(/C=C/c1ccc(Cl)cc1)Nc1ccc(S(=O)(=O)Nc2ncccn2)cc1 | 63.3% (active)
17 | O=C(CCCc1ccccc1)NCc1ccccc1 | -8% (inactive)
18 | Cc1c(C(=O)O)nnn1-c1nonc1N | -0.68% (inactive)
19 | Cc1ccccc1C(=O)Nc1ccc(N2CCCCCC2)cc1 | 89.4% (active)
20 | O=C(CSc1nc2ccccc2[nH]1)c1cccs1 | 8.11% (inactive)
21 | Cc1ccc(-n2c(SCC(=O)NCc3ccc4c(c3)OCO4)nnc2-c2cccnc2)c(C)c1 | 7.56% (inactive)
22 | O=C(NCCN1C(=O)S/C(=C\c2cccnc2)C1=O)c1cccc(OC(F)F)c1 | 50.6% (active)
23 | Cc1ccc(Cl)c(NC(=O)CN(C)CC(=O)Nc2ccc(F)c(F)c2F)c1Cl | 0.59% (inactive)
24 | COCCCNc1nc2c(-c3cccc(C(F)(F)F)c3)nnn2c2ccccc12 | 0.99% (inactive)

Row | SMILES | inhibition
25 | CN(C)CCCNC(=O)c1ccc2[nH]c3ccccc3c2c1 | 13% (inactive)
26 | COc1ccc(NC(=O)C(Br)C(C)C)cc1 (stereo not drawn) | -2.81% (inactive)
27 | COC(=O)C1=C(C)N(C(C)c2ccccc2)C(=O)/C1=C\c1ccco1 (stereo not drawn) | 12.7% (inactive)
28 | CC(C)CC(CC(C)C)=NNC(=O)c1ccc(CSc2nncn2C)cc1 | -4.77% (inactive)
29 | CCOc1ccc(S(=O)(=O)Nc2ccncc2)c(C)c1C | -6% (inactive)
30 | CCOC(=O)C1=C(CN2CCc3ccccc32)NC(=O)NC1c1cccc([N+](=O)[O-])c1 (stereo not drawn) | 82.8% (active)
31 | Cc1nc(S(=O)(=O)c2ccc(Br)cc2)nc2c1CCC2 | -6.99% (inactive)
32 | CCOc1ccc(C(CC(=O)O)NC(=O)C23CC4CC(CC(C4)C2)C3)cc1OC (stereo not drawn) | 3.74% (inactive)
33 | CCCn1nc(C(=O)N2CCCc3ccccc32)c2ccccc2c1=O | 26.1% (inactive)
34 | Cc1cccc(CCNS(=O)(=O)c2ccc(S(=O)(=O)NC3CCCC3)cc2)c1 | 68.6% (active)
35 | CCCCCC(=O)Nc1ccc(-c2cn3cccnc3n2)cc1 | -7.19% (inactive)
36 | Cc1nnc(SCC(=O)N2CCc3ccccc3C2)s1 | -1.97% (inactive)
37 | CCOc1cc(NC(=O)c2ccccn2)c(OCC)cc1NC(=O)c1ccc(OC)cc1 | -3.96% (inactive)
38 | CCC(CC)c1nnc(NC(=O)c2nn(C)c(=O)c3ccccc23)s1 | 8.15% (inactive)
39 | O=C1CCC/C(=N\NC(=O)NC2CCCCC2)C1 | -1.59% (inactive)
40 | CC(=O)c1cccc(NC(=O)[C@@H](NC(N)=O)C(C)C)c1 | 6.23% (inactive)
41 | COc1ccc(Cl)cc1C(=O)NCC#N | -4% (inactive)
42 | C=CCN(c1ccc(C(=O)Nc2cc(C)cc(C)c2)cc1)S(C)(=O)=O | 76% (active)
43 | C/C(=N\NC(=O)CSc1nc2ccccc2c(=O)n1-c1ccccc1C)c1cccs1 | 91% (active)
44 | CN(C)CCOCCOc1ccc(Cl)c2ccccc12 | 98.1% (active)
45 | CCOc1cccc(NC(=O)C2CCCN(S(=O)(=O)c3ccc(OC)cc3)C2)c1 (stereo not drawn) | 30.8% (inactive)
46 | NC(=O)c1ccc(NC(=O)COC(=O)c2c3c(nc4ccccc24)/C(=C\c2ccc4c(c2)OCO4)CCC3)cc1 | 18.2% (inactive)
47 | O=C(c1ccc(OC2CCN(Cc3ccccn3)CC2)cc1)N1CCCCCC1 | 39.9% (inactive)
48 | COc1ccc(-n2cc(CNC3CCOCC3)c(-c3cccc(F)c3)n2)cc1 | 31.6% (inactive)

Row | SMILES | inhibition
49 | O=C(CN1C(=O)c2cccc3cccc1c23)Nc1ccccc1 | -9.01% (inactive)
50 | O=C(COC(=O)c1ccco1)NCc1ccc(Cl)cc1 | -4.2% (inactive)
51 | COc1ccc(/C=N/NC(=O)c2ccncc2)cc1CN1CCCc2ccccc21 | 63.4% (active)
52 | CC(=O)C1=C(C)NC(C)=C(C(C)=O)C1c1cn(-c2ccccc2)nc1-c1cccs1 | 79.7% (active)
53 | CSCC(=O)N1CCCC(C(=O)c2cc(F)ccc2F)C1 (stereo not drawn) | -4.01% (inactive)
54 | CCCCN(C)CCC(=O)Nc1ccc(Cl)cc1 | 63.4% (active)
55 | Oc1cccc2ccc(/C=C/c3ccc(Br)s3)nc12 | -3.7% (inactive)
56 | CC(=O)Nc1ccc(/C=N/NC(=O)c2cccs2)cc1 | -2.65% (inactive)
57 | COc1ccc(OC)c(NC(=O)CN2CCN(C(=O)c3ccco3)CC2)c1 | -1.17% (inactive)
58 | O=[N+]([O-])c1ccc(N/N=C2/CCCCC2c2ccccn2)c([N+](=O)[O-])c1 (stereo not drawn) | 2.5% (inactive)
59 | COCC(C)n1c(SCc2ccc(C(=O)OC)o2)nc2ccccc2c1=O (stereo not drawn) | 89% (active)
60 | CC(=O)Nc1ccc(NC(=O)CSc2nnc(COc3ccccc3C)n2CC2CCCO2)cc1 (stereo not drawn) | -3.47% (inactive)
61 | CSc1ccc(CN2C(=O)NC3(CCCCCC3)C2=O)cc1 | 9.1% (inactive)
62 | O=C(CSc1ccc(-c2cccs2)nn1)Nc1ccccc1F | 10.6% (inactive)
63 | O=c1cnnc(Nc2ccccc2)[nH]1 | -6.97% (inactive)
64 | Cc1nn(-c2ccccc2)c(Cl)c1/C=C/C(=O)c1ccc(O)cc1 | 44.1% (inactive)
65 | CN1CCN(CC(=O)C23CC4CC(CC(C4)C2)C3)CC1 | 88.5% (active)
66 | COC(=O)Cc1csc(/N=C/c2c(O)n(-c3cccc(C(F)(F)F)c3)c(=O)c3ccccc23)n1 | -6.16% (inactive)
67 | O=C(Oc1cccc(O)c1)C1CCCCC1 | -0.1% (inactive)
68 | O=C(CSc1nncs1)NC1CCCc2ccccc21 (stereo not drawn) | -8.28% (inactive)
69 | O=C(COC(=O)c1ccccn1)Nc1cccc2ccccc12 | -8.4% (inactive)
70 | COc1ccc(Nc2nc(-c3ccccc3)cs2)cc1 | -2.02% (inactive)
71 | C[C@H](NC(=O)c1ccccc1Cl)C(=O)OCCOc1cccc(Cl)c1 | -6.25% (inactive)
72 | CN1CCN(C(=O)/C(=C\c2ccc3c(c2)OCO3)NC(=O)c2cccs2)CC1 | -8.78% (inactive)

Row | SMILES | inhibition
73 | COc1cc(NS(=O)(=O)c2ccc(NC(=O)CN3C(=O)c4ccccc4C3=O)cc2)ncn1 | 4.83% (inactive)
74 | COc1ccc(-c2nn(-c3ccccc3)cc2C(=O)Nc2nccs2)cc1OC | 21.8% (inactive)
75 | CCOc1ccc(Br)cc1CSC(=N)N | 33.2% (inactive)
76 | Cc1nn(CC(=O)Nc2ccc(C#N)cc2)c(C)c1[N+](=O)[O-] | -6.73% (inactive)
77 | COc1ccc(-c2nn(-c3ccccc3)cc2CN2CCCO2)c(F)c1 | 13% (inactive)
78 | O=C(C(Cl)Cl)N1CCN(c2ccccn2)CC1 | 64.4% (active)
79 | COCCCNC(=O)/C=C/c1ccc(OCc2c(F)cccc2Cl)cc1 | 16% (inactive)
80 | CC1(C)CC(N(Cc2ccccc2)C(=O)Cc2ccccc2)CCO1 (stereo not drawn) | 3.41% (inactive)
81 | CCOC(=O)COc1ccc(Cl)cc1C1NC(=O)NC(C)=C1C(C)=O (stereo not drawn) | 0.61% (inactive)
82 | NC(=O)c1ccc(CN2CCC(Cc3ccccc3)CC2)cc1 | 86.9% (active)
83 | Cc1cccc(C(=O)OC(C)CN2CCN(C)CC2)c1 (stereo not drawn) | 3.94% (inactive)
84 | COc1ccnc(Oc2ccccc2)c1-c1ncn[nH]1 | -5.3% (inactive)
85 | CCOCCCNC(=O)C(NC(=O)Cc1c[nH]c2ccccc12)c1ccc(OC)cc1 (stereo not drawn) | -7.71% (inactive)
86 | C=CCn1c(SCn2nnc3ccccc3c2=O)nnc1-c1ccc(Cl)cc1 | 1.86% (inactive)
87 | COCCCNC(=O)c1ccc2c(c1)ncn2-c1ccccc1OC | -1.51% (inactive)
88 | COc1ccc(N2C(=O)CC(Nc3ccc(F)cc3)C2=O)c([N+](=O)[O-])c1 (stereo not drawn) | -0.61% (inactive)
89 | O=C(CN1C(=O)/C(=C/c2ccccc2F)Sc2ccccc21)NCc1cccnc1 | 19.2% (inactive)
90 | Cc1ccc(C)c(Cn2cnc3c(oc4ccccc43)c2=O)c1 | -7.39% (inactive)
91 | CCCC(C)C(=O)NCc1ccncc1 (stereo not drawn) | -1.46% (inactive)
92 | CN1C(=O)/C(=C/c2ccco2)SC1=Nc1cccc(C(=O)O)c1 | -6.02% (inactive)
93 | O=C(NCc1ccccc1)C1=C[C@@H](c2ccc(C(F)(F)F)cc2)C[C@@H](OCc2ccc(CO)cc2)O1 | 87% (active)
